Assay [1] has as its target T1, Aspartate--tRNA(Asp/Asn) ligase (Mycobacterium tuberculosis (strain ATCC 25618 / H37Rv)) (UniProt P9WFW3). Also: in the data most compounds retested in dose-response had high values.
T1 sequence (whole entry): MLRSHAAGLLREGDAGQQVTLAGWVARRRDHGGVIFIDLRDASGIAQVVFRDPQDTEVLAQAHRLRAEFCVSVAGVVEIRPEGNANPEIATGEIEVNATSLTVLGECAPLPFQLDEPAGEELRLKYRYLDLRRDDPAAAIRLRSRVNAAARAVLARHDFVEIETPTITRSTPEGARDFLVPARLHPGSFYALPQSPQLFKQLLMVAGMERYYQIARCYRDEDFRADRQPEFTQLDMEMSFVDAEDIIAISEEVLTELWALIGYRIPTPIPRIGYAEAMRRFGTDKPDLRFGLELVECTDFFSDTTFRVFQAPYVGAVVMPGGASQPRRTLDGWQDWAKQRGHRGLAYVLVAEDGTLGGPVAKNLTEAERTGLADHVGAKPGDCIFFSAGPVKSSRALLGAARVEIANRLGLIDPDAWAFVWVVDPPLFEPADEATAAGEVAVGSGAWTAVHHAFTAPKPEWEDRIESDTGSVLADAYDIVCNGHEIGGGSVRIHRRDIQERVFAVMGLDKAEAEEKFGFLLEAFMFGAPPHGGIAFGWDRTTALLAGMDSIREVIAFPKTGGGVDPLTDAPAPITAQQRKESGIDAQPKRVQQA
Briefly: Assay for Asp RNA synthetase-1 from Mycobacterium tuberculosis. Format: functional. Further details: scale not given: direction of the effect not stated beside the values. As to conditions: 30 µM.

In assay [2] the target is Shiga toxin 2 (Escherichia coli O157:H7) (UniProt P09385+P09386). Briefly: E. coli 0.157:H7 Shiga Toxin SOP - stx2 screening assay. To be noted: 30 µM. Format: functional. Further details: scale not given: direction of the effect not stated beside the values.

Results on 51 molecules are retold here after ChEMBL document CHEMBL3988442, “University of Dundee, Small-Polar-MMV Screening Library” (2021).

Consider `Cc1csc2nc3n(c(=O)c12)CCN(C(=O)c1ccncc1)CC3`, for which the Percent Effect is -3.92% in assay [1] and 3.14% in assay [2].
For `CN(C)CCN1CCOCC2(C1)CN(Cc1ccsc1)CCO2` (configuration not stated), in that order: 6.63% and 3.8%.
Taken in the same sequence, the figures for `CC(NC(=O)NCCCN(C)C)c1ccc2c(c1)CCC(=O)N2` (configuration not stated) were -3.92% and 7.67%.
Taken in the same sequence, the figures for `O=C(NCC1OCCc2cn(CC3CC3)nc21)c1ccsc1` (configuration not stated) were -3.57% and -12.1%.
As to `CCc1nc(C2CCCN2C(=O)c2ccoc2C)no1` (configuration not stated), the Percent Effect is 1.77% in assay [1] and -24% in assay [2].
Taken in the same sequence, the figures for `Cc1ccoc1C(=O)NC1CCN(Cc2cccc3c2OCCO3)CC1` were -2.4% and -34.8%.
For `Cc1cnn(CCNCc2ccc(F)cc2Cl)c1`, in that order: 0.495% and -22.9%.
With `CCC(O)CN1CCN(C(=O)c2cccn2Cc2cccs2)CC1` (configuration not stated), the Percent Effect was found to be 0.685% in assay [1] and 9.26% in assay [2].
Taken in the same sequence, the figures for `O=C(Nc1ccc(N2CCCC2)nc1)N1CCc2sccc2C1` were 0.155% and -146%.
For `CNC(=O)c1cccc(C2CNCCN2C)c1` (configuration not stated), in that order: -2.1% and -13.8%.
For `CC(C)(CNC(=O)CCOc1cccc(F)c1)C(N)=O`, in that order: -0.256% and 29.6%.
For the molecule `CC(C)(C)c1cn2nc(N3CCC[C@@H]3CO)sc2n1`, the Percent Effect was -3.63% in assay [1] and -8.45% in assay [2].
Consider `CCC1CN(c2nnc(C)c(C)c2C#N)CCO1` (configuration not stated), for which the Percent Effect amounted to 0.1% in assay [1] and 11.9% in assay [2].
For `Cc1cnn(CC2CCCN2CCc2nc3ccccc3c(=O)[nH]2)c1` (configuration not stated), in that order: -3.23% and 2.14%.
For `CN(Cc1ccco1)Cc1ccccc1CNC(=O)c1cc[nH]n1`, in that order: 0.435% and 9.38%.
For `Cc1cccc(C(=O)N2CCC(Cc3cnc4[nH]ccc4c3)CC2)n1`, in that order: 4.87% and 5.08%.
For `COc1ccc(C)cc1CN1CCCC1c1noc(C2CC2)n1` (configuration not stated), the Percent Effect in assay [1] is -4.34%; in assay [2], -3.88%.
For `CNc1cncc(C2CCCN2Cc2c[nH]cn2)n1` (configuration not stated), in that order: 7.49% and 7.95%.
For `Cc1[nH]c(=O)[nH]c(=O)c1CN1CCCC(CCc2ccccc2)C1` (configuration not stated), in that order: -0.814% and -2.29%.
As to `O=C(c1cscn1)N1CC[C@]2(C[C@@H](OCCN3CCCC3)CO2)C1`, the Percent Effect in assay [1] was -3.81%; in assay [2] it was -17.4%.
On to `COCCCNC(=O)CN1CCCC1c1c(C)nn(C)c1Cl` (configuration not stated), for which the values for the Percent Effect in assay [1] and in assay [2] were -4.32% and -37%, respectively.
On to `O=C(N1CCOCC1)N1CCc2ncnc(NC3CC3)c2CC1`, for which the Percent Effect in assay [1] is 6.32%; in assay [2] it was -39.4%.
For `CCN1C[C@@H]2[C@@H](OC)CCN(S(=O)(=O)c3ccccc3F)[C@@H]2C1`, in that order: -3.02% and 0.716%.
Regarding `Cc1ccc(CC2CCCN2CC(=O)NCc2cccnc2)cc1` (configuration not stated), the Percent Effect turned out to be 0.509% in assay [1] and 16.7% in assay [2].
As for `CC(=O)N1CCCCC1c1nc2c(c(N3CCCCC3)n1)CN(C)CC2` (configuration not stated), the Percent Effect in assay [1] is -1.98%; in assay [2], 2.68%.
For `Cc1nc(CN2CCCC(NCCOc3ccccc3)C2)no1` (configuration not stated), in that order: -8.02% and -0.215%.
For `CCN(CC)C(=O)c1ccn(COc2ccccc2)n1`, in that order: -2.64% and 4.36%.
Consider `O=C(c1ccoc1)N1CCCn2cnc(COCC3CC3)c2C1`, for which the Percent Effect in assay [1] was -5.91%; in assay [2], -6.53%.
For `Cc1cnc(N)c(C(=O)C2CCN(C(=O)c3ccccc3F)CC2)c1`, in that order: -1.9% and -8.93%.
For `CCOc1ccccc1Nc1nc2c(C)nn(C)c2c(=O)n1C`, in that order: 1.66% and -24.7%.
For `CC(=O)N1CCCN(CC(C)(O)c2cccc(C(F)(F)F)c2)CC1` (configuration not stated), in that order: 0.301% and -32.4%.
For the molecule `O=C(N[C@@H]1CN(Cc2ccsc2)[C@@H]2CCCO[C@@H]21)C1CC1`, the Percent Effect in assay [1] was -0.611%; in assay [2], -18.9%.
Taken in the same sequence, the figures for `Cc1ccc(C(O)CNCCn2cccn2)cc1C` (configuration not stated) were -5.54% and 2.86%.
For `O=C(NC[C@H]1OC[C@@H]2CCN(Cc3ccco3)C[C@@H]21)c1ccsc1`, in that order: -1.14% and 4.74%.
Taken in the same sequence, the figures for `O=C(c1cnc(-c2cccs2)s1)N1CCCC(n2cccn2)C1` (configuration not stated) were 2.29% and 17.4%.
As to `Cc1ccsc1C(=O)N1CC(C(=O)NCC2CC2)C2(CCOCC2)C1` (configuration not stated), the Percent Effect in assay [1] is 8.9%; in assay [2], -7.68%.
Taken in the same sequence, the figures for `CC(=O)c1cccc(NC(=O)Cn2cc(I)cn2)c1` were 6.41% and -55.6%.
As to `CCCNC(=O)C(C)NC(=O)CCc1ccccc1Br` (configuration not stated), the Percent Effect was 0.362% in assay [1] and -18.6% in assay [2].
In the case of `Cc1ccc(-c2nc(CN3CCN(S(=O)(=O)N(C)C)CC3)cs2)o1`, the Percent Effect in assay [1] is 2.34%; in assay [2] it was -12.2%.
Taken in the same sequence, the figures for `CN(C)C(=O)c1cnc2n1CCN(Cc1ccccc1)C2` were 0.632% and -28%.
For `COC(=O)C(NC(=O)C(C)C)c1cc(F)ccc1F` (configuration not stated), in that order: -0.455% and 15.2%.
For `CN(c1ccc(C(C)(C)C)cc1)S(=O)(=O)c1cc(C(=O)O)cs1`, in that order: 1.85% and 12.9%.
With `CN(c1cccnn1)C1CCN(C(=O)c2ccc3c(c2)COC3)CC1`, the Percent Effect in assay [1] is -2.64%; in assay [2], 13.1%.
With `Cn1cnnc1C1CCCN(C(=O)c2cnc3ccccc3n2)C1` (configuration not stated), the results for the Percent Effect in assay [1] and in assay [2] were -1.76% and 36.5%, respectively.
For `Cc1cccc(CNC2CCCc3c2cnn3C)c1` (configuration not stated), in that order: 0.855% and -9.23%.
As to `CN(Cc1cn2c(n1)CN(C1CCOC1)CC2)Cc1ccco1` (configuration not stated), the Percent Effect in assay [1] is 4.4%; in assay [2], -24.2%.
Regarding `Cc1ccc(N2CCCC(NCc3cccc4c3OCCO4)C2)nn1` (configuration not stated), the Percent Effect in assay [1] came to 4.13%; in assay [2], 19%.
For `COCCn1cc2c(n1)C(CNCc1ccco1)OCC2` (configuration not stated), in that order: 3% and -35.6%.
For `CCn1cc2c(n1)C(COC)CN(Cc1ccccn1)C2` (configuration not stated), in that order: 7.76% and -16.8%.
Taken in the same sequence, the figures for `Cc1cccc(C)c1OCCNC(=O)NC(C)c1nncn1C` (configuration not stated) were -2.19% and -46.4%.
As for `COc1ccccc1CC1CCCN(CCC#N)C1` (configuration not stated), the Percent Effect in assay [1] is -3.31%; in assay [2] it was 32.8%.
